The list shows a part of the results. The source made the active and inactive calls.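 The calls were made as follows: active = mean activation above a set limit taken from an earlier procaspase-7 screen; inactive = the rest.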

Caspase-7 (Homo sapiens), sequence (P55210 whole entry D23A/D198A/D206A): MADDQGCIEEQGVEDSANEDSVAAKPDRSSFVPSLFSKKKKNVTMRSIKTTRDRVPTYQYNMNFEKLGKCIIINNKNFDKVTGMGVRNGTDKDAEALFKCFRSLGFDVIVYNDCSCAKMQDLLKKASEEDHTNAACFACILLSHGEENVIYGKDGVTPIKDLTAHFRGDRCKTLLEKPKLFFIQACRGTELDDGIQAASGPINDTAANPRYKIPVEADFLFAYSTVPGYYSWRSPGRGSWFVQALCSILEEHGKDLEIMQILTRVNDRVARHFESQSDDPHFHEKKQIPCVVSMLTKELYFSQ

This assay has as its target Caspase-7 (Homo sapiens) (UniProt P55210). Briefly: procaspase-7 activators, counter-screen for procaspase-3 activator project, biochemical, absorbance, triplicate, human (AID 488941).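 Also: 0% = DMSO wells and 100% = DMSO plus 5 µM procaspase-7 enzyme.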 Conditions: recombinant procaspase-7, Ac-DEVD-pNA absorbance; at 8.5 µM; active compounds read high; asp23/198/206-to-Ala mutant, cannot self-cleave.
For `O=C(CCNS(=O)(=O)c1ccccc1C(F)(F)F)NCc1ccc2c(c1)OCO2`, the activation was 1.59% (inactive).
Consider `CN1CCN(CCCNC(=O)c2ccc(/C=C3\Oc4ccccc4N(Cc4ccc(Cl)cc4)C3=O)cc2)CC1`, for which the activation was -19.9% (inactive).
In the case of `COc1ccc2nc(Nc3nc4ccc(NC(C)=O)cc4s3)sc2c1`, the activation is -1.13% (inactive).
For `COC(=O)Cc1cc(=O)oc2c(C)c(O)ccc12`, the activation was -20.2% (inactive).
Turning to `COC(=O)c1cnc(Nc2cc(C)ccc2OC)c2ccccc12`, the activation is -21.2% (inactive).
The result for `COc1ccc(-c2sc3ccc(OC)cc3c2C#Cc2ccccn2)cc1` reads 6.29% (inactive).
Take `Oc1ccccc1C1=NN(c2ccccc2)C(c2ccccc2)C1` (stereo unspecified): the activation is -21.3% (inactive).
The result for `COc1ccccc1NS(=O)(=O)c1ccc(C(=O)N2CCN(c3ccccc3O)CC2)cc1` reads 0.45% (inactive); that for `CCOc1ccc2nc(NCCNS(=O)(=O)c3ccccc3)c(C#N)cc2c1`, -21% (inactive); that for `Cc1nn(C)cc1CNC(=O)Nc1ccc(Cl)cc1`, 1.34% (inactive).
Turning to `COc1ccc(CCNC(=O)COC(=O)c2ccc[nH]c2=O)cc1`, the activation is 3.85% (inactive).

The record behind these values is PubChem BioAssay AID488941 (The Scripps Research Institute Molecular Screening Center, 2010).
